# Screening data deposited in PubChem by National Center for Advancing Translational Sciences (NCATS).
# Shown are actives, neighbours in structure and some others; about 5.4% of the full set was active somewhere.
# FMDV inh – foot and mouth disease virus antiviral activity; FMDV antiviral cell-based qHTS; Potency, µM (titrated, usually from 57.9 µM), hits mostly inhibitors; 410,000 compounds, 1.2% hits; calls by dose curve; tested in HEK293T cells; also: read-out not given here; nearly all actives have a fitted effect of over 45% in size
# Vaccinia mCherry – inhibitors of vaccinia virus infection (mCherry reporter signal); Vaccinia virus mCherry reporter infection, fluorescence; 310,000 compounds, 0.63% hits; Potency, µM (series often up to 36.5 µM), most hits filed as inhibitors; AID 720579; calls by dose curve; tested in A549 cells; also: nearly all actives have a fitted effect of over 35% in size
# MARV entry inh – blocks Marburg virus binding to or entry into cells; Marburg virus pseudotyped entry inhibition, cell reporter; Potency, µM (doses to about 37.8 µM), usual class: inhibitors; AID 540276; 300,000 compounds, 1.8% hits; calls by dose curve; tested in HEK293 cells
# Lassa entry inh – blocks Lassa virus binding to or entry into cells; Potency, µM (highest dose often 37.9 µM), most hits filed as inhibitors; Lassa virus pseudotype entry inhibition, cell reporter; 300,000 compounds, 1.2% hits; calls by dose curve; tested in HEK293 cells; also: nearly all actives have a fitted effect of over 50% in size
# VACV Venus inh – vaccinia inhibition (Venus reporter) | Potency, µM (highest dose often 36.5 µM), most hits filed as inhibitors | Vaccinia virus Venus reporter expression, fluorescence | AID 720580 | 330,000 compounds, 0.46% hits; calls by dose curve; tested in A549 cells; also: nearly all actives have a fitted effect of over 30% in size
# Sm TGR block – S. mansoni TGR enzyme inhibition; Q962Y6; Potency, µM (top dose mostly 114 µM), actives largely listed as inhibitors; 360,000 compounds, 3% hits; purified TGR, DTNB reduction, TNB absorbance 405 nm; active = well fitted inhibition curve with a large enough effect; inconclusive = small, poorly fitted or top-dose-only effect; inactive = no such curve, though single readings can be large or run the other way; also: nearly all actives have a fitted effect of over 60% in size
#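 Kinetic colorimetric format: TGR-catalysed, NADPH-driven DTNB reduction monitored via TNB absorbance. Enzyme dispensed at 20 nM; compound exposure 15 min at room temperature before reaction start.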
# A number is an active result; . = inactive; ? = inconclusive; / = no result shown; ! = repeats disagree; [ ] = remark or other dose.
SMILES,FMDV inh,Vaccinia mCherry,MARV entry inh,Lassa entry inh,VACV Venus inh,Sm TGR block
O=C1C(c2ccnc3ccccc23)=C(O)c2ccccc21,.,/,?,2.8µM,.,.
CCC(=O)N1CCN(CCN=CC2=C(O)CC(c3ccc(OC)cc3)CC2=O)CC1 (stereo unspecified),.,.,.,.,.,.
COC1CCCCC1C1CCN(C(=O)c2ccco2)CC1 (stereo unspecified),/,/,.,/,/,/
CCOc1ccccc1CNC(=O)c1cccc(NC(=O)c2nsc3ccccc23)c1,.,.,/,.,.,.
COCCn1nnnc1C(c1ccccc1)N1CCN(c2ccccc2)CC1 (stereo unspecified),.,/,.,.,/,.
Cc1ccccc1NC(=O)CSc1nc2ccc(NC(=O)c3ccco3)cc2s1,?,.,.,.,.,.
CC(=O)c1c(C)[nH]c(C(=O)CN2CCN(S(=O)(=O)c3ccccc3)CC2)c1C,?,/,/,/,/,45µM
O=C1CCCN1CCCNC(=S)Nc1ccc(Cl)cc1Cl,.,.,.,.,.,89µM
S=C(NCCCn1ccnc1)Nc1ccc(Cl)cc1Cl,.,?,.,.,.,32µM
Cc1[nH]c2ccccc2c1C(=O)CN1CCC2(CC1)OCCO2,.,.,.,.,.,45µM
CC1CN(CC(=O)c2ccccc2Cl)CC(C)O1 (stereo unspecified),.,.,.,.,.,45µM
CC(=O)c1c(COC(=O)c2ccco2)nc2ccccc2[n+]1[O-],.,/,?,.,.,40µM
CCCCn1c(/C=N/Nc2nc3ccccc3[nH]2)nc2ccccc21,.,?,?,?,11.2µM,.
COc1ccccc1-n1c(N)c(C(=O)NC[C@H]2CCCO2)c2nc3ccccc3nc21,/,/,.,/,/,/
Cc1ccc(NC2=CC(=O)C(=O)c3ccccc32)cc1,.,/,?,?,/,.
CC(=O)c1cccc(S(=O)(=O)N2CCCC(c3nc(-c4ccc(C)o4)no3)C2)c1 (stereo unspecified),.,?,.,.,.,50µM
c1ccc(CN2C3=NCCCN3c3ccccc32)cc1,.,/,?,.,.,.
O=C(NC(=S)Nc1ccc(N2CCOCC2)cc1)c1cccc([N+](=O)[O-])c1,.,.,.,.,.,40µM
COC(=O)C1CCCCN1Cc1ccc2c(c1)CN(Cc1cnn(-c3ccccc3)c1)CCO2 (stereo unspecified),?,.,/,/,.,/
COc1ccc(O)c(/C=N/NC(=O)CCC(=O)Nc2ccc(C)cc2)c1,.,/,/,/,/,.
Nc1ccc(O)c(-c2nc3ccccc3s2)c1,.,.,.,?,.,.
CCn1c(-c2ccccc2F)nc2cc(C(=O)NCc3ccc(C)o3)cc(NC(C)=O)c21,.,.,/,/,.,/
CCC(=O)N(C1=C(NC(C)C)C(=O)c2ccccc2C1=O)C(C)C,?,/,/,/,/,.
COc1ccc(C(CCN2CCN(c3ccccc3)CC2)c2c(O)cc(OC)cc2OC)cc1 (stereo unspecified),.,?,/,/,.,.
CC(C)(C)C(=O)Nc1ccc(C(=O)N/N=C/c2ccccc2OC(=O)c2ccccc2)cc1,.,/,?,?,?,.
SMILES,FMDV inh,Vaccinia mCherry,MARV entry inh,Lassa entry inh,VACV Venus inh,Sm TGR block
C=CC[C@H](CC(=O)N(CCO)Cc1ccccc1)C(=O)N[C@@H](COC(=O)[C@@H](CC=C)Cc1ccc(F)cc1)Cc1c[nH]c2ccccc12,?,11µM,/,/,10µM,/
CCN(CCCNC(=O)c1cc2cc3ccc(OC)cc3nc2s1)c1ccccc1,.,.,?,?,?,.
COc1cc2c(C#N)c(N3CCN(c4ccccc4OC)CC3)nc(N)c2c(N)n1,40µM,/,?,11µM,?,.
Cn1c2ccccc2c(=O)c2cc(C#Cc3ccccn3)ccc21,.,.,/,/,.,20µM
O=C(Nc1ccn(CCCNCC(c2ccccc2)c2ccccc2)c(=O)n1)OCc1ccccc1,.,13µM,/,/,11µM,/
COC(=O)C1=C(c2cccc(C#N)c2)C[C@@H]2CC[C@H]1N2C(=O)NCc1ccco1,.,.,/,/,.,35.5µM
COc1ccc(C2(O)CCN(C(=O)NC3CCCCC3)CC2)cc1,.,.,3.7µM,.,.,.
c1ccc(COc2ncnc3c2ncn3CCCNCC(c2ccccc2)c2ccccc2)cc1,?,?,/,/,14µM,/
COc1ccccc1/C=c1\sc2nc(-c3ccco3)nn2c1=O,.,.,.,.,.,11µM
COc1ccc2[nH]c(C)c(C(=O)CN3C[C@@H](C)O[C@@H](C)C3)c2c1,/,/,.,/,/,/
COc1ccc(CCNC(=O)CSc2ccc(-c3ccncc3)nn2)cc1,.,/,/,/,/,.
COc1ccc(N2Cc3ccc(C(=O)N/N=C\c4ccc(O)cc4O)cc3C2)cc1,/,/,/,/,/,28µM
COc1cccc(C(=O)NC(=S)Nc2ccc3[nH]c(=O)[nH]c3c2)c1,.,.,.,.,.,?
Cc1cc(C)c2c(-n3cccc3)c(C(=O)NCCc3ccc(Cl)cc3)sc2n1,.,.,?,.,.,.
N#CC1=C(N)OC2=C(CC/C2=C\c2ccccc2)C1c1ccccc1 (stereo unspecified),18µM,.,?,.,.,11µM
NS(=O)(=O)c1ccc(N2N=C(c3ccccc3)CC2c2cccc(F)c2)cc1 (stereo unspecified),.,.,?,?,.,.
CC(Oc1ccc(Cl)cc1Cl)C(=O)NNC(=O)c1ccncc1 (stereo unspecified),.,.,.,.,.,.
CCN(CC)S(=O)(=O)c1cccc(-c2nnc(SCc3nc4ccccc4s3)o2)c1,.,/,?,?,28µM,.
C=CC(=O)N=c1sc2ccccc2n1-c1ccccc1,?,?,?,?,?,40µM
Fc1ccc([C@H]2CCNC[C@H]2COc2ccc3c(c2)OCO3)cc1,.,/,16µM,/,/,/
O=C(NCCCn1ccnc1)Nc1ccc(Cl)cc1,.,/,?,.,/,.
Cc1[nH]c2ccccc2c1C(=O)CN1CCC(C)CC1,.,.,.,.,.,?
Cc1ccc(S(=O)(=O)N(C)C)cc1NC(=S)NCCCn1ccnc1,.,/,.,.,/,?
COc1ccc(C2CC(c3ccc(C)o3)=NN2C(C)=O)cc1 (stereo unspecified),.,.,?,.,.,.
O=C(CSc1nnc(Cc2cccs2)n1Cc1ccco1)Nc1ccc(Br)cc1,.,/,.,.,.,20µM
CC1CN(Cc2cccn2-c2ncccn2)Cc2cc(Cl)ccc2O1 (stereo unspecified),.,.,/,/,.,/
CCCn1c(N)c(C(c2ccc(OC)cc2)N2CCN(c3ccccc3)CC2)c(=O)[nH]c1=O (stereo unspecified),.,/,.,.,.,2µM
COc1ccc(C(=O)NNS(=O)(=O)c2ccc(OC)cc2)cc1,.,/,/,/,/,.
